“And” between values parts separate entries of the source, which are not always exact repeats. Identical values can stand only once. In all, about 5,500 compounds went through this assay and about 2,000 (36%) were called active. Not shown: some 18% with an inconclusive outcome. Cut-off read from the data, not from the text of the source: active = normalized growth mostly below about 0.91 (no sharp cut-off); inconclusive = no clear call, values can overlap the other calls; inactive = mostly above about 0.92. This is one part of the list.
Experiment: chemical genetic growth profiling, strain panel (AID 1159580);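 note: tested at 20 µM; growth read once vehicle control cultures reached saturation at 30 °C; 1 = growth at the plate median or of vehicle wells; lower values mean less growth of the strain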
Details: S. cerevisiae deletion strains, growth OD

Measured: normalized growth

C[C@H](COc1ccccc1)N[C@H](C)[C@H](O)c1ccc(O)cc1
inactive: locus YAL021C, strain ccr4, hits give low values 0.964 | locus YAL026C, strain drs2, hits give low values 0.974 | locus YAL030W, strain snc1, hits give low values 0.999 | locus YBL061C, strain skt5, hits give low values 1.01 | locus YBR009C, strain hhf1, hits give low values 1 | locus YBR021W, strain FUR4, hits give low values 0.986 | locus YBR023C, strain chs3, hits give low values 0.981 | locus YBR171W, strain sec66, hits give low values 0.997 | locus YBR229C, strain ROT2, hits give low values 0.995 | locus YBR231C, strain swc5, hits give low values 0.988 | locus YBR279W, strain paf1, hits give low values 0.982 | locus YCL011C, strain gbp2, hits give low values 1 | locus YCL016C, strain dcc1, hits give low values 0.979 | locus YCL029C, strain bik1, hits give low values 0.996 | locus YCL061C, strain MRC1, hits give low values 0.986 | locus YCL069W, strain vba3, hits give low values 0.997 | locus YCR088W, strain abp1, hits give low values 0.998 | locus YDL005C, strain med2, hits give low values 0.999 | locus YDL035C, strain GPR1, hits give low values 1.03 | locus YDL040C, strain nat1, hits give low values 0.994 | locus YDL074C, strain BRE1, hits give low values 1.03 | locus YDL101C, strain DUN1, hits give low values 1 | locus YDL185W, strain tfp1, hits give low values 0.992 | locus YDL192W, strain arf1, hits give low values 0.998 | locus YDR001C, strain nth1, hits give low values 0.992 | locus YDR069C, strain doa4, hits give low values 0.998 | locus YDR101C, strain arx1, hits give low values 1.01 | locus YDR137W, strain rgp1, hits give low values 0.963 | locus YDR150W, strain NUM1, hits give low values 1 | locus YDR159W, strain sac3, hits give low values 0.99 | locus YDR162C, strain NBP2, hits give low values 1 | locus YDR195W, strain ref2 0.993 | locus YDR297W, strain sur2, hits give low values 0.99 | locus YDR318W, strain mcm21, hits give low values 0.994 | locus YDR334W, strain swr1, hits give low values 0.996 | locus YDR335W, strain msn5, hits give low values 1 | locus YDR388W, hits give low values 0.997 | locus YDR392W, strain spt3, hits give low values 0.952 | locus YDR502C, strain sam2, hits give low values 1.01 | locus YEL003W, strain gim4, hits give low values 1 | locus YEL037C, strain rad23, hits give low values 0.997 | locus YEL061C, strain CIN8 (second series), hits give low values 0.996 | locus YEL061C, strain CIN8, hits give low values 1 | locus YER015W, strain faa2, hits give low values 1 | locus YER016W, strain bim1, hits give low values 1.01 | locus YER110C, hits give low values 0.975 | locus YER111C, strain swi4, hits give low values 0.988 | locus YER155C, strain BEM2 (second series), hits give low values 0.983 | locus YER155C, strain BEM2, hits give low values 0.986 | locus YER167W, strain BCK2, hits give low values 0.985 | locus YFR010W, strain ubp6, hits give low values 0.996 | locus YGL078C, strain dbp3, hits give low values 0.98 | locus YGL086W, strain mad1, hits give low values 1.01 | locus YGL167C, strain pmr1, hits give low values 1 | locus YGL173C, strain kem1, hits give low values 1 | locus YGL227W, strain vid30, hits give low values 0.986 | locus YGL240W, strain doc1, hits give low values 0.988 | locus YGL248W, strain PDE1, hits give low values 0.993 | locus YGL253W, strain hxk2, hits give low values 1.01 | locus YGR078C, strain PAC10, hits give low values 1.01 | locus YGR135W, strain pre9, hits give low values 0.942 | locus YGR252W, strain gcn5, hits give low values 0.988 | locus YHR013C, strain ard1, hits give low values 0.969 | locus YHR027C, strain rpn1, hits give low values 0.997 | locus YHR030C, strain SLT2, hits give low values 0.993 and 1 | locus YHR079C, strain IRE1 (second series), hits give low values 0.991 | locus YHR079C, strain IRE1, hits give low values 0.985 | locus YHR094C, strain hxt1, hits give low values 0.974 | locus YHR129C, strain ARP1, hits give low values 0.992 | locus YHR142W, strain chs7, hits give low values 1 | locus YHR200W, strain rpn10, hits give low values 0.992 | locus YIL066C, strain RNR3, hits give low values 0.987 | locus YIL073C, strain SPO22, hits give low values 0.977 | locus YIL125W, strain kgd1, hits give low values 1 | locus YIR030C, strain dcg1, hits give low values 0.993 | locus YJL092W, strain hpr5, hits give low values 0.992 | locus YJL095W, strain BCK1 (second series), hits give low values 0.998 | locus YJL095W, strain BCK1, hits give low values 0.965 and 1 | locus YJL115W, strain asf1, hits give low values 0.996 | locus YJL129C, strain trk1, hits give low values 0.993 | locus YJL134W, strain LCB3, hits give low values 0.991 | locus YJL154C, strain vps35, hits give low values 0.998 | locus YJL164C, strain tpk1, hits give low values 0.996 | locus YJL166W, strain qcr8, hits give low values 0.989 | locus YJL168C, strain set2, hits give low values 0.99 | locus YJL187C, strain SWE1 (second series), hits give low values 0.985 | locus YJL187C, strain SWE1, hits give low values 1.01

Source: PubChem BioAssay AID1159580 (chemical genetic matrix, 2015)
